Bioassay records as filed in PubChem.
NPR1 antag = antagonists of human natriuretic peptide receptor Npr1; P16066; HEK293 hNpr1 GloSensor cGMP, ANP-stimulated luminescence; Potency, µM (series often up to 46.3 µM), without a hit: at the top dose activity change, negative = inhibition, actives largely listed as inhibitors; 1.6% of 76,000 active; AID 1347048; calls by dose curve; further: on the % scale 0 is the no-effect control and ±100 the full control effect; nearly all actives have a fitted effect of over 60% in size
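HEK293 cells stably expressing human Npr1 and cGMP GloSensor pGS-40F, loaded 2 h with 2% GloSensor reagent, given compound 30 min at room temperature. Luminescence read before and 20 min after 0.1 nM hNppA.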
Luciferase inh = Photinus pyralis luciferase inhibition | purified P. pyralis luciferase, luminescence, biochemical | P08659 | 2.5% of 76,000 active | AID 1347043 | Potency, µM (highest dose often 115 µM), most hits filed as inhibitors; further: on the % scale 0 is the no-effect control and ±100 the full control effect; nearly all actives have a fitted effect of over 65% in size
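Luminescence read by CCD imager after adding enzyme (10nM final) to wells holding compound, titrated in qHTS. Substrates 10uM each D-luciferin and ATP; buffer 50mM Tris acetate pH 7.5, 10mM Mg acetate, Tween-20, BSA.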
HEK293 tox = HEK 293 cell cytotoxicity | Potency, µM (highest dose often 115 µM), for inactives: top-dose activity change, negative = cytotoxicity, actives largely listed as inhibitors | AID 1345083 | HEK 293 viability, ATP luminescence (CellTiter-Glo), 48-72 h | 6.6% of 94,000 active; further: on the % scale 0 is the no-effect control and ±100 the full control effect; nearly all actives have a fitted effect of over 60% in size
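250 HEK 293 cells/well; compound by pintool; incubated 48 or 72 hr at 37 degree Celsius; CellTiter-Glo added, 10 min RT, luminescence imaged.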
GPT2 inh = inhibitors of human GPT2 alanine aminotransferase; Q8TD30; Recombinant GPT2, coupled pyruvate oxidase/HRP Amplex Red fluorescence; Potency, µM (titrated, usually from 57.7 µM), inactives show at the highest dose activity change, negative = inhibition, usual class: inhibitors; 0.25% of 100,000 active; AID 1671188; further: on the % scale 0 is the no-effect control and ±100 the full control effect; nearly all actives have a fitted effect of over 60% in size
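Fluorescence of coupled pyruvate oxidase/HRP/Amplex Red system (50uM Amplex, 30 min, dark) reports pyruvate formed by GPT2. Enzyme reaction: 10ng/uL GPT2, 2mM L-alanine, 250uM a-KG, 30 min room temperature, pH 7.5; 50uM AOA control.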
NIH3T3 tox = cytotoxic compounds in NIH 3T3 cells | NIH 3T3 viability, CellTiter-Glo ATP luminescence, 48-72 h | 4.3% of 94,000 active | Potency, µM (doses to about 96.7 µM), for inactives: at the highest dose activity change, negative = cytotoxicity, most hits filed as inhibitors; further: on the % scale 0 is the no-effect control and ±100 the full control effect; nearly all actives have a fitted effect of over 55% in size
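ATP-dependent luminescence (CellTiter-Glo) served as the viability signal for NIH 3T3 cells treated with compound for 48 or 72 hr at 37 °C.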
NPR1 antag cnf = hNpr1 antagonism, confirmation assay; shares compounds with NPR1 antag; HEK293 hNpr1 cGMP GloSensor luminescence, ANP-stimulated; Potency, µM (highest dose often 57.6 µM), for inactives: at the highest dose activity change, negative = inhibition, most hits filed as inhibitors; 76% of 1,400 active; AID 1347044; calls by dose curve; further: nearly all actives have a fitted effect of over 70% in size
Npr2 selectivity = antagonizes human Npr2, subtype selectivity check. shares compounds with NPR1 antag. HEK293 hNpr2 GloSensor cGMP luminescence, CNP-stimulated. Potency, µM (series often up to 57.6 µM), for the others: at the highest dose activity change, negative = inhibition, usual class: inhibitors. 67% of 1,400 active. AID 1347046; calls by dose curve; further: nearly all actives have a fitted effect of over 70% in size
Target sequence (P20594 whole entry, looked up): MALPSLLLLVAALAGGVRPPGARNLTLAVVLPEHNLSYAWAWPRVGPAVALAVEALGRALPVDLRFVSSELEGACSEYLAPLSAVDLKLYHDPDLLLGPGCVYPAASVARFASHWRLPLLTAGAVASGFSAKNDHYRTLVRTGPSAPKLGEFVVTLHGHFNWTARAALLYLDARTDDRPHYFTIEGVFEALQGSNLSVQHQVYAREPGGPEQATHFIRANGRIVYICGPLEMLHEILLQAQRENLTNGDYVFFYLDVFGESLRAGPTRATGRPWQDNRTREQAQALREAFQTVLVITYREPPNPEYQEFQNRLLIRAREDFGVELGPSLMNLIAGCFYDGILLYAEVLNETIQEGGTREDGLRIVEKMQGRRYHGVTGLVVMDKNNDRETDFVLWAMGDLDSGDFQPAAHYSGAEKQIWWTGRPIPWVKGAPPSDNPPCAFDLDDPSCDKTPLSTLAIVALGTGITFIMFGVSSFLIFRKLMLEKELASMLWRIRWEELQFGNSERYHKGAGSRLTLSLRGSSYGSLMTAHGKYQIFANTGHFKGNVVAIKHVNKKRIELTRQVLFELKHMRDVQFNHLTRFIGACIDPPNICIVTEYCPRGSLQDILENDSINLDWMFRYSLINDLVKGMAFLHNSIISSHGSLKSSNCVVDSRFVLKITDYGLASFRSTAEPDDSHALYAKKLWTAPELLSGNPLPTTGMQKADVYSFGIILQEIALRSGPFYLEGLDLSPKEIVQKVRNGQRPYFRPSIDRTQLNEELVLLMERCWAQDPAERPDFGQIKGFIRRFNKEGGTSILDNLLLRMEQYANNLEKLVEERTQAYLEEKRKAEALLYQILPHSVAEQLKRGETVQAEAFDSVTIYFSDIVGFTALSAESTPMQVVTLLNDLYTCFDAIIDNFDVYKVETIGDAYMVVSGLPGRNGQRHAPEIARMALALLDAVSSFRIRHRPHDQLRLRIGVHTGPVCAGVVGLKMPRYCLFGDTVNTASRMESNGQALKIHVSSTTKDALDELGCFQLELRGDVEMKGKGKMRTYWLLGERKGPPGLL
FLuc counter = FLuc enzyme inhibition, Npr1 counter-screen. 0.7% of 1,400 active. purified FLuc enzyme, luminescence, Km substrate. Potency, µM (top dose mostly 57.6 µM), inactives show top-dose activity change, negative = inhibition, most hits filed as inhibitors. shares compounds with NPR1 antag; further: 0% is about no effect
GloSensor cGMP = reduces cGMP signal in GloSensor control cells; 69% of 1,400 active; HEK293 GloSensor cGMP, SNP-stimulated, luminescence; shares compounds with NPR1 antag; Potency, µM (top dose mostly 57.6 µM), inactives show at the top dose activity change, negative = inhibition, hits mostly inhibitors; calls by dose curve; further: on the % scale 0 is the no-effect control and ±100 the full control effect; nearly all actives have a fitted effect of over 70% in size
An asterisk follows results filed as active; i = inactive; u = inconclusive; x = no result shown; [ ] = dose if it differs, or a comment. In the library only some 10% were active in any assay of this set; here they are far more common. Unless noted, the call rests on the fitted dose curve; in most records, active means well fitted curve in the direction sought with a large enough effect; inconclusive means small, poorly fitted or top-dose-only effect, or another doubt; inactive means no such curve, though single readings can be large; an effect the other way counts as inactive or inconclusive. Potency means the concentration at half of the fitted maximal effect.

SMILES	NPR1 antag	Luciferase inh	HEK293 tox	GPT2 inh	NIH3T3 tox	NPR1 antag cnf	Npr2 selectivity	FLuc counter	GloSensor cGMP
CCc1cc(=O)n(CC(=O)N2CCN(c3ccccc3OC)CC2)c(-c2ccccc2)n1	-19%	i	40µM*	i	u	u	-24%	2%	-3%
CN(C)c1cccc(C(=O)N2CCNc3cnc(Nc4cccc(C(F)(F)F)c4)nc3C2)c1	16µM*	i	u	1%	u	22µM*	24µM*	-6%	19µM*
COc1ccc(-c2noc(CC3CCN(C(=O)COc4cccc(C)c4)CC3)n2)cc1	16µM*	i	u	i	u	22µM*	24µM*	5%	24µM*
COc1ccc(Nc2cc3c(cn2)CN(Cc2ccncc2)CCN3)cc1OC	-1%[70.6 µM]	i	u	-6%[88.5 µM]	u	x	x	x	x
CCOc1ccccc1CN1CCC2(CCN(C(=O)N(C)C)CC2)Oc2ccccc21	-8%	i	u	i	u	x	x	x	x
COc1ccc(C(=O)N2CCC(n3cc(-c4nc(-c5ccccc5)no4)nn3)CC2)cc1	u	i	u	i	u	22µM*	24µM*	-16%	22µM*
O=C(NCCCN1CCCCC1)c1ccc2c(c1)N(S(=O)(=O)c1ccccc1)CC2	5%	i	u	-16%	-5%	x	x	x	x
O=C(NCCC1CCN(Cc2ccccc2)CC1)C1CCN(c2cnn(Cc3ccccc3)c(=O)c2)C1 (configuration not stated)	-20%	i	u	i	u	x	x	x	x
CNC(=O)N1CCC2(CC1)CC(Cc1ccc(C)cc1)CCO2 (configuration not stated)	x	x	u	-27%	-26%	x	x	x	x
Cc1ccc(C(=O)N2CCN(c3cc(-c4ccccc4)[nH]n3)CC2)c(C)c1	11µM*	i	u	i	45µM*	24µM*	24µM*	2%	22µM*
COc1ccc(-c2cnc3[nH]cc(CC(=O)Nc4cccnc4)c3c2)cc1	u	i	71µM*	4%[88.5 µM]	u	u	-29%[86.2 µM]	u	-23%[86.2 µM]
CCCCCNC(=O)CC(c1cccc(OC)c1OC)c1c[nH]c2ccccc12 (configuration not stated)	-17%	i	u	i	u	x	x	x	x
CCc1cc(N2CCCC(C(=O)c3sccc3C)C2)ncn1 (configuration not stated)	7.1µM*	i	32µM*	1%	-39%	7.7µM*	12µM*	3%	7.7µM*
CN(C)c1cccc(C(=O)N2CCN(C(=O)c3nnn4c3COC(c3ccc(Cl)cc3)C4)CC2)c1 (configuration not stated)	13µM*	i	u	i	u	24µM*	24µM*	-29%	24µM*
CC(C)C(=O)N1CCC(CCOc2ccccc2F)C1 (configuration not stated)	-20%	i	u	i	u	x	x	x	x
Cc1nn(-c2ccccc2)c2c1C(C(C)C)N(C1CN([S+](C)(=O)[O-])C1)C2=O (configuration not stated)	x	x	-11%	x	-18%	x	x	x	x
